The campaign covered roughly 38,000 compounds. About 1,200 (3.2%) showed an effect of 50% or more. The median lay at about -58%. Only a selection was taken, and strong results are over-represented in it overall.
Each molecule was assayed on Plasmodium falciparum (assay: Calibr Malaria Delayed Death Assay SOP). Settings: concentration 4.99e-06 (unit not given; other assays of the set use mol/L).
Type: functional, organism-based
Design: scale not given: in the data most compounds retested in dose-response had high values

| SMILES | Percent Effect [%] |
| --- | --- |
| O=C(NCCc1ccncc1)c1cccc(S(=O)(=O)NC2CCOC2)c1 (centres undefined) | -7.029 |
| O=C(c1cnccn1)N1CCCC(c2cccc(-n3ccnc3)n2)C1 (centres undefined) | -38.64 |
| Cc1csc(CNCC(C)c2nc3ccccc3o2)n1 (centres undefined) | -35.1 |
| O=C(N1CCOCC1)[C@@]12CCO[C@@H]1CCN(Cc1cccc(F)c1)C2.O=C(O)C(F)(F)F | -31.47 |
| CN1CCC(CNC(=O)c2cccc(CN3CCCCCC3)c2)C1 (centres undefined) | -131.1 |
| O=C(Cc1n[nH]c(-c2cncc(Br)c2)n1)NCc1cccnc1 | -11.15 |
| CN(Cc1ccncc1)C1COC2(CCN(Cc3ccccn3)CC2)C1.O=C(O)C(F)(F)F.O=C(O)C(F)(F)F.O=C(O)C(F)(F)F.O=C(O)C(F)(F)F (centres undefined) | -49.62 |
| CCCn1ncc(-c2ccnc(NC3CC(C)(C)NC(C)(C)C3)n2)c1C | 66.75 |
| Cc1ccc2c(n1)N(CC(C)C)CCN(S(C)(=O)=O)C2.O=C(O)C(F)(F)F | -91.42 |
| CC(NCCN1CCC(N(C)C)CC1)c1ccc(F)cc1N(C)C (centres undefined) | 55.63 |
| CCN1CCC2(CC1)CC(NC(=O)c1csnn1)c1ccccc1O2.O=C(O)C(F)(F)F (centres undefined) | -39.08 |
| Cc1ncsc1CNC(=O)NCC1(c2ccc3c(c2)OCO3)CC1 | -37.92 |
| OCc1ccccc1CNCC1CNc2ccnn2C1 (centres undefined) | -1.893 |
| CCc1ccc(C(=O)N2CC(C(=O)NC(C)C)C3(CCOCC3)C2)cc1 (centres undefined) | -34.39 |
| OCCN1CCc2[nH]nc(C(c3ccccc3)c3ccccc3)c2C1 | 59.95 |
| CC1CCCCN1CCNC(=O)c1ccn(-c2cccc(F)c2)n1 (centres undefined) | 62.87 |
| Cn1ccnc1CN1CCCC(CCc2ccc(F)c(F)c2)C1 (centres undefined) | 73.33 |

| SMILES | Percent Effect [%] |
| --- | --- |
| c1ccc(OCc2nc(CNCCn3cccn3)cs2)cc1 | 20.38 |
| O=c1c(CN2CCCCCC2)coc(O)c1CN1CCCCCC1 | 53.69 |
| O=C(Nc1nccs1)c1csc(NC2CCCC2)n1 | -183.6 |
| Cn1cnnc1CCC(=O)N1CCCC(OCc2cccnc2)C1 (centres undefined) | -207.3 |
| O=C(O)C(F)(F)F.c1cnc(N2CCOC3(CCN(CC4CCOC4)CC3)C2)nc1 (centres undefined) | -16.11 |
| CN(C)CCN(Cc1cccnc1)C(=O)c1ccn(-c2ccccc2)n1 | 87.52 |
| Cc1ccccc1CN1CC[C@H]2C[C@H](C(=O)N(C)C)O[C@H]2C1.O=C(O)C(F)(F)F | -65.63 |
| Cc1cc(N2CCCC(O)(CN(C)C)C2)c2cc3c(cc2n1)OCO3 (centres undefined) | 79.58 |
| CCN1C(=O)C(C#N)=C(C)/C(=C/C2=Cc3ccccc3OC2)C1=O | -95.4 |
| Cc1cccc(CN2CCC(c3nnsc3S(C)(=O)=O)CC2)c1 | -50.13 |
| COCCN1CCC(NCc2cccc(F)c2)C1 (centres undefined) | -58.84 |
| CCN(Cc1csc(C)n1)c1cccc(CO)c1 | -39.75 |
| CCN(C(C)=O)c1nc(CN2CCCCC2Cn2cncn2)cs1 (centres undefined) | 7.085 |
| COc1cccc(CNC(C)c2ccc(-n3ccnc3)cc2)c1OC.Cl (centres undefined) | 16.61 |
| NC(=O)C(NC(=O)COC1CCCC1)c1ccccc1 (centres undefined) | -14.18 |
| COc1cccc(OCC2CCCN(Cc3ccncc3)C2)c1 (centres undefined) | -55.12 |
| CCCNC(=O)c1c(-n2cnnn2)sc2c1CCC2 | -55.33 |
